Sampled rows, rich in hits. Any-hit rate of the full collection: about 19%.
TGFb SMAD3 inh – blocks TGF-b signaling | HepG2 CAGA-GFP TGF-b/SMAD3 reporter, GFP fluorescence, 18 h; TGF-beta stimulated, 500 pg/mL final | Potency, µM (doses to about 46.1 µM), for the others: at the top dose activity, negative = inhibition, actives largely listed as inhibitors | hit rate 1.2% among 410,000; note: potency is the fitted concentration of half-maximal effect; % is set by controls: 0 for no effect and ±100 for the full control effect; nearly all actives have a fitted effect of over 65% in size
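TGF-beta reporter screen: HEPG2 CAGA-GFP, 1% FBS, 500 pg/mL TGF-beta final, 18 h; per-cell GFP summed per well; curves fitted and categorized by class.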
DT40 TDP1 CPT – growth inhibition of DT40 Tdp1-/-;hTDP1 cells with camptothecin (screen for TDP1 inhibitors); chicken DT40 Tdp1-/-;hTDP1 cells + 20 nM CPT, ATP luminescence, 48 h; Potency, µM (top dose mostly 46.2 µM), inactives show top-dose activity change, negative = growth inhibition, most hits filed as inhibitors; hit rate 12% among 420,000; AID 686979; note: potency is the fitted concentration of half-maximal effect; % is set by controls: 0 for no effect and ±100 for the full control effect; nearly all actives have a fitted effect of over 55% in size
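Cell growth measured by CellTiter-Glo luminescence after a minimum 48 h, 37 C compound exposure with 20 nM CPT in Tdp1-knockout DT40 cells stably expressing hTDP1, seeded 400/well; qHTS titration format.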
HepG2 viability – HepG2 cytotoxicity, counter-screen for TGF-b inhibitors; Potency, µM (series often up to 46.1 µM), without a hit: at the top dose activity change, negative = cytotoxicity, hits mostly cytotoxic; hit rate 0.76% among 410,000; HepG2 CAGA-GFP viability, ATP luminescence, 18 h; note: potency is the fitted concentration of half-maximal effect
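CellTiter-Glo luminescence gave cytotoxicity after 18 hours at 37 degrees C. The cells were HepG2 CAGA-GFP in 1% FBS DMEM, stimulated with 500 pg/mL TGF-beta after compound addition. %Activity was normalised to no-cell wells (complete cell-killing) and DMSO (no toxicity), and curves were fitted and classified.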
TDP1 cell noCPT – qHTS for Inhibitors of human tyrosyl-DNA phosphodiesterase 1 (TDP1): qHTS in cells in absence of CPT | Potency, µM (series often up to 46.2 µM), for the others: top-dose activity change, negative = growth inhibition, most hits filed as inhibitors | AID 686978, 2013 | DT40 Tdp1-/- hTDP1 cells, no CPT, ATP luminescence, 48 h | hit rate 15% among 420,000; note: potency is the fitted concentration of half-maximal effect; % is set by controls: 0 for no effect and ±100 for the full control effect; nearly all actives have a fitted effect of over 55% in size
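Compound effects on proliferation are scored in DT40 Tdp1-/-;hTDP1 cells in the absence of CPT. ATP levels (CellTiter-Glo luminescence) are recorded after a ≥48 hr, 37 °C incubation.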
IL-1B inflam inh – inhibitors of inflammasome signaling (IL-1 beta secretion); THP-1 LPS/ATP IL-1B secretion, AlphaLISA, 16 h; hits give low values; activity change, % at 57.5 µM; hit rate 4.7% among 360,000; in the data active = activity change below about -50%; inconclusive = mostly about -30% to -49%; note: % is set by controls: 0 for no effect and ±100 for the full control effect
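Secreted IL-1B measured by AlphaLISA bead assay after 16 h compound exposure of THP-1 cells; compounds (final up to 57.5 uM) added 1 h before LPS (250 ng/mL) and ATP (1.25 mM) stimulation; lower signal means less secretion.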
S-ASM inh – human S-ASM enzyme inhibition | hit rate 0.006% among 340,000 | placental ASM, HMU-PC fluorogenic substrate, 60 min | Potency, µM (highest dose often 57.5 µM), without a hit: at the top dose activity change, negative = inhibition, most hits filed as inhibitors; note: potency is the fitted concentration of half-maximal effect
Target sequence (P17405 47-631 limits assumed): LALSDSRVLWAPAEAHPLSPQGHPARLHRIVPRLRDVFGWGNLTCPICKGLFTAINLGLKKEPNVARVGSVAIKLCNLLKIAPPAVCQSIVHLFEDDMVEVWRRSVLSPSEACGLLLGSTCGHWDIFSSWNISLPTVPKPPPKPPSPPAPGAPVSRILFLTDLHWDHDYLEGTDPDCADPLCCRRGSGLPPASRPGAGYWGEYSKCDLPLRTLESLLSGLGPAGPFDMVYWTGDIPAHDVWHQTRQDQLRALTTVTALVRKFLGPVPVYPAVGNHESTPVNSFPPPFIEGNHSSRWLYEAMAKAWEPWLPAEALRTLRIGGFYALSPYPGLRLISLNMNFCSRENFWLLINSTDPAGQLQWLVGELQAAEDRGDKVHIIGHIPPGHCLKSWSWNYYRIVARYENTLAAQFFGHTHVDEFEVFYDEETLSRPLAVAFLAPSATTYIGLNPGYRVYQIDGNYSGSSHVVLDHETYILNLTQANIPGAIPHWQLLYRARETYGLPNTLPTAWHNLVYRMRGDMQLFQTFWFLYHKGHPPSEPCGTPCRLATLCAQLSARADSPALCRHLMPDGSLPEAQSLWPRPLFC
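Steps: dispense placental human ASM, pin compound, wait 10 min at room temperature, add HMU-PC0 substrate at 9 uM final, incubate 60 min at 37 °C, add stop solution raising pH to 10, read fluorescence.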
Active calls of the source: *; [ ] = another dose, or the depositor's remark. Unless noted, calls come from the whole dose curve; as a rule, active = well fitted curve in the direction sought with a large enough effect; inconclusive = small, poorly fitted or top-dose-only effect, or another doubt; inactive = no such curve, though single readings can be large; an effect the other way counts as inactive or inconclusive.

Results for Cc1cccc(N(CC(=O)Nc2ccccc2-c2ccccc2)S(=O)(=O)c2ccccc2)c1C ?
TGFb SMAD3 inh: -22%; DT40 TDP1 CPT: inconclusive; HepG2 viability: -14%; TDP1 cell noCPT: 23µM*; IL-1B inflam inh: -5; S-ASM inh: 0%

How did Cc1cc(Cl)ccc1OCC(=O)NCCCN1CCOCC1 do in these assays?
TGFb SMAD3 inh: -2%; DT40 TDP1 CPT: -4%; HepG2 viability: 9%; TDP1 cell noCPT: -9%; IL-1B inflam inh: 3; S-ASM inh: 3%

What do the screens show for `CCN(CC)C1=CC(=[N+]2CCCC2)CC(C)(C)C1`?
TGFb SMAD3 inh: -28%; DT40 TDP1 CPT: 0.52µM*; HepG2 viability: -23%; TDP1 cell noCPT: 0.52µM*; IL-1B inflam inh: -10; S-ASM inh: 15%

Results for Cc1ccc2nc(/C(C#N)=C/c3ccc(-c4ccc(F)cc4F)o3)[nH]c2c1 ?
TGFb SMAD3 inh: 272%; DT40 TDP1 CPT: 2.9µM*; HepG2 viability: 0%; TDP1 cell noCPT: 5.2µM*

How did O=S(=O)(NC1c2cccc3cccc(c23)C1N1CCN(CCO)CC1)c1ccccc1 (configuration not stated) do in these assays?
TGFb SMAD3 inh: inconclusive; DT40 TDP1 CPT: inconclusive; HepG2 viability: -4%; TDP1 cell noCPT: 15µM*; IL-1B inflam inh: -8; S-ASM inh: 0%

What do the screens show for `Cc1ccc(C2CC(C(F)(F)F)n3nc(C(=O)NCc4c(C)nn(C)c4C)c(Cl)c3N2)cc1` (configuration not stated)?
TGFb SMAD3 inh: 13µM*; DT40 TDP1 CPT: 4.6µM*; HepG2 viability: -59%; TDP1 cell noCPT: 5.2µM*; IL-1B inflam inh: -13; S-ASM inh: -3%

What do the screens show for `COC(=O)CCC(=O)c1oc2ccc(Br)cc2c1N`?
TGFb SMAD3 inh: 19%; DT40 TDP1 CPT: inconclusive; HepG2 viability: -6%; TDP1 cell noCPT: 26µM*; IL-1B inflam inh: 7; S-ASM inh: 126%

How did Cc1ccc(C)n1CCN1CCN(S(=O)(=O)c2ccc(F)cc2F)CC1 do in these assays?
TGFb SMAD3 inh: -24%; DT40 TDP1 CPT: inconclusive; HepG2 viability: 19%; TDP1 cell noCPT: -30%; IL-1B inflam inh: -17; S-ASM inh: 3%

How did C[C@@H]1CN(Cc2ccc3c(c2)CN(C(=O)CCc2nc4ccc(F)cc4[nH]2)CCO3)C[C@H](C)O1 do in these assays?
DT40 TDP1 CPT: 3%[9.04 µM]; TDP1 cell noCPT: -29%

What do the screens show for `COc1cccc(CN(C)C(=O)CCN(c2ccccc2)S(=O)(=O)c2ccc(C)cc2)c1OC`?
TGFb SMAD3 inh: 4%; DT40 TDP1 CPT: 26µM*; HepG2 viability: -8%; TDP1 cell noCPT: 16µM*; IL-1B inflam inh: -10; S-ASM inh: 7%

How did COc1ccccc1CCC(=O)OCC(=O)Nc1ccc(C(N)=O)cc1 do in these assays?
TGFb SMAD3 inh: 8%; DT40 TDP1 CPT: 15µM*; HepG2 viability: 2%; TDP1 cell noCPT: -99%; IL-1B inflam inh: 19; S-ASM inh: -3%

Results for c1ccc(CNCCNCc2ccccc2)cc1 ?
DT40 TDP1 CPT: -3%; TDP1 cell noCPT: -29%

Results for Cc1ccc(C(C)C)c(OC/C(O)=C(\C#N)c2nc3ccccc3[nH]2)c1 ?
TGFb SMAD3 inh: inconclusive; DT40 TDP1 CPT: 8%; HepG2 viability: -42%; TDP1 cell noCPT: inconclusive; IL-1B inflam inh: -5; S-ASM inh: -6%

How did O=C(Cn1ccc2ccccc2c1=O)NCCC(=O)N1CCN(c2cccc(C(F)(F)F)c2)CC1 do in these assays?
TGFb SMAD3 inh: -6%; DT40 TDP1 CPT: 21µM*; HepG2 viability: -13%; TDP1 cell noCPT: 16µM*; IL-1B inflam inh: -17; S-ASM inh: -4%

Results for CC(=O)c1cc2cccc(OC3(C)CCN(Cc4ccc5ccccc5c4)C3)c2o1 (configuration not stated) ?
TGFb SMAD3 inh: inconclusive; DT40 TDP1 CPT: 18µM*; HepG2 viability: -34%; TDP1 cell noCPT: inconclusive; IL-1B inflam inh: -3

What do the screens show for `Cc1ccc(NC(=O)CN2CCc3cc4c(cc3C2C)OCCCO4)cc1` (configuration not stated)?
TGFb SMAD3 inh: -26%; DT40 TDP1 CPT: inconclusive; HepG2 viability: -24%; TDP1 cell noCPT: inconclusive; IL-1B inflam inh: inconclusive; S-ASM inh: 0%

How did COCCCN1C(=O)c2[nH]nc(-c3cc(C)cc(C)c3O)c2C1c1ccc(O)c(OC)c1 (configuration not stated) do in these assays?
TGFb SMAD3 inh: 1%; DT40 TDP1 CPT: 21µM*; HepG2 viability: -16%; TDP1 cell noCPT: inconclusive; IL-1B inflam inh: 7; S-ASM inh: -8%

Results for COc1cccc(-c2c(-c3cc(OC)cc(OC)c3)n(C)c3ccc(Br)cc23)c1 ?
TGFb SMAD3 inh: inconclusive; DT40 TDP1 CPT: 4%; HepG2 viability: -1%; TDP1 cell noCPT: 2%; IL-1B inflam inh: -17; S-ASM inh: 8%

What do the screens show for `O=C(Nc1ccc(F)c(Cl)c1)c1cc(S(=O)(=O)NCc2ccc3c(c2)OCO3)ccc1F`?
TGFb SMAD3 inh: inconclusive; DT40 TDP1 CPT: inconclusive; HepG2 viability: -13%; TDP1 cell noCPT: inconclusive

What do the screens show for `CC(=O)Nc1ccc2c(c1)C(=O)c1ccccc1C2=O`?
TGFb SMAD3 inh: -13%; DT40 TDP1 CPT: inconclusive; HepG2 viability: -38%; TDP1 cell noCPT: inconclusive; IL-1B inflam inh: -6; S-ASM inh: -3%

What do the screens show for `O=C(Nc1cccc(C(F)(F)F)c1)N1CC2CCCN2c2ccccc21` (configuration not stated)?
TGFb SMAD3 inh: inconclusive; DT40 TDP1 CPT: inconclusive; HepG2 viability: -5%; TDP1 cell noCPT: inconclusive

What do the screens show for `CCCCN(C=O)c1c(CC)nc2c(OCc3cc(Cl)cc(Cl)c3)cccn12`?
TGFb SMAD3 inh: inconclusive; DT40 TDP1 CPT: inconclusive; HepG2 viability: -22%; TDP1 cell noCPT: inconclusive; IL-1B inflam inh: -21

Assay outcomes (PubChem BioAssay)
